# From PubChem BioAssay (NCATS)
# Results filed as inconclusive are left out. Active and inactive are the calls of the source. Calls follow the shape of the dose curve; as a rule, active = well fitted inhibition curve with a large enough effect; inconclusive = small, poorly fitted or top-dose-only effect; inactive = no such curve, though single readings can be large or run the other way.
# Experiment: qHTS Screen of the MIPE 4.0 Collection Against Ewings Sarcoma (TC32) (AID 1259256); also: nearly all actives have a fitted effect of over 45% in size;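 as to viability (percent of control): 100% = DMSO-treated cells and 0% = medium-only wells without cells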
# Conditions: TC32 Ewing sarcoma viability, CellTiter-Glo, 48 h; series mostly up to 45.8 µM; viability (percent of control): at the top concentration
# In short: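 Cells plated in serum-containing RPMI (5% FBS) and treated with compound dilutions for 48 h. Readout luminescent viability; normalization relied on vehicle (no inhibition) and media-only columns (full inhibition).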
# Potency is read from the fitted curve at half-maximal effect.
Compound,Potency,viability (percent of control)
COc1cc(O)c2c(c1)C1OC1C[C@H](O)[C@H](O)C(=O)C=CC[C@H](C)OC2=O (stereo partly drawn),7.43 µM (active),–
N=c1ccn2c(n1)O[C@H]1[C@@H](O)[C@@H](CO)O[C@H]12,0.372 µM (active),–
NS(=O)(=O)OC[C@@H]1C[C@@H](n2ccc3c(N[C@H]4CCc5ccccc54)ncnc32)C[C@H]1O,0.148 µM (active),–
Oc1ccc(-c2ccc(-c3cc(Nc4cccc(CNC5CC5)c4)n[nH]3)cc2)c(O)c1,5.9 µM (active),–
O=C(Nc1cccc(Nc2ncc(Br)c(NCCc3cnc[nH]3)n2)c1)N1CCCC1,0.296 µM (active),–
N#Cc1c(C2CCNCC2)cc(-c2c(O)cccc2OCC2CC2)nc1N,14.8 µM (active),–
C=CC(=O)N1CCc2ccc(-n3c(=O)ccc4cnc5ccc(-c6cnn(C)c6)cc5c43)cc21,3.32 µM (active),–
O=C(Nc1cc2cc[nH]c2cn1)c1ccccc1,13.2 µM (active),–
FC(F)(F)c1ccc(Nc2nc3ccc(Oc4ccnc(-c5ncc(C(F)(F)F)[nH]5)c4)cc3[nH]2)cc1,9.35 µM (active),–
CC(O)(C#Cc1ccc2c(c1)N(c1nc(N)ncc1Cl)CC2)c1nccs1 (stereo not drawn),20.9 µM (active),–
Nc1ccn(C[C@@H](CO)OCP(=O)(O)O)c(=O)n1,–,86.1% [at 23.2 µM] (inactive)
CN1CCc2c(c3ccccc3n2Cc2ccc(C(=O)NO)cc2)C1,18.7 µM (active),–
CNC(=O)c1ccc(Nc2cc(Nc3ccccc3S(=O)(=O)C(C)C)c3cc[nH]c3n2)nc1,0.935 µM (active),–
CC(N[C@H]1CCCC[C@H]1NC(=O)c1ccc(Cl)cc1)c1cccc2ccccc12 (stereo partly drawn),–,127% (inactive)
Cc1[nH]c(C=C2C(=O)Nc3ccccc32)c(C)c1CCC(=O)O,0.235 µM (active),–
COc1cccc2c1C(=O)c1c(O)c3c(c(O)c1C2=O)C[C@@](O)(C(=O)CO)C[C@H]3O[C@H]1C[C@H](N)[C@H](O)[C@H](C)O1,–,73.5% (inactive)
CC(C)c1cnn2c(NCc3ccccc3)cc(NCCCCCCN)nc12,13.2 µM (active),–

Compound,Potency,viability (percent of control)
C[C@H](NCc1ccc(OCc2cccc(F)c2)cc1)C(N)=O,14.8 µM (active),–
Cc1cnc(NC(=O)Nc2cc(Br)c(C)cc2OC[C@@H]2CNCCO2)cn1,0.59 µM (active),–
CCOc1cc2ncc(C#N)c(Nc3ccc(OCc4ccccn4)c(Cl)c3)c2cc1NC(=O)C=CCN(C)C,2.96 µM (active),–
CCOC(=O)N1CCN([N+]([O-])=NOc2ccc([N+](=O)[O-])cc2C#N)CC1,2.64 µM (active),–
COc1cccc2c1C(=O)c1c(O)c3c(c(O)c1C2=O)C[C@@](O)(C(=O)CO)C[C@@H]3O[C@H]1C[C@H](N)[C@@H](O)[C@H](C)O1,0.0042 µM (active),–
Oc1cc(-c2nc(-c3ccccc3)[nH]c2-c2ccncc2)ccc1Cl,18.7 µM (active),–
CCN(CC)CCCCNc1ncc2c(n1)N(C)C(=O)N(c1c(Cl)c(OC)cc(OC)c1Cl)C2,20.9 µM (active),–
COc1cccc2c1C(=O)c1c(O)c3c(c(O)c1C2=O)C[C@@](O)(C(C)=O)C[C@H]3O[C@H]1C[C@H](N)[C@H](O)[C@H](C)O1,0.0469 µM (active),–
CN1[C@H]2CC(OC(=O)[C@@H](CO)c3ccccc3)C[C@H]1[C@H]1O[C@H]12 (stereo partly drawn),–,119% [at 23.2 µM] (inactive)
Cc1cc(Nc2ncc3c(n2)N(C)C(=O)N(c2cc(NC(=O)c4cccc(C(F)(F)F)c4)ccc2C)C3)n(C)n1,0.418 µM (active),–
C[N+](C)([O-])CCNc1ccc(NCC[N+](C)(C)[O-])c2c1C(=O)c1c(O)ccc(O)c1C2=O,–,83% (inactive)
C=CC[C@@H]1C=C(C)C[C@H](C)C[C@H](OC)[C@H]2O[C@@](O)(C(=O)C(=O)N3CCCC[C@H]3C(=O)O[C@H](C(C)=C[C@@H]3CC[C@H](O)[C@H](OC)C3)[C@@H](C)[C@@H](O)CC1=O)[C@@H](C)C[C@@H]2OC,1.48 µM (active),–
O=C(Nc1nnc(-c2ccco2)o1)c1cc(-c2ccccc2)nc2ccccc12,13.2 µM (active),–
CC(=O)OCC(=O)[C@@]1(O)CC[C@H]2[C@@H]3CCC4=CC(=O)CC[C@]4(C)[C@@H]3C(=O)C[C@@]21C,–,122% (inactive)
CCC(C(=O)O)C1CCC(C)C(C(C)C(O)C(C)C(=O)C(CC)C2OC3(C=CC(O)[C@@]4(CC[C@](C)(C5CC[C@@](O)(CC)C(C)O5)O4)O3)C(C)CC2C)O1 (stereo partly drawn),2.64 µM (active),–
CO[C@@H]1[C@@H](O)[C@H](O)[C@@H](n2c3c(Cl)cccc3c3c4c(c5c6cccc(Cl)c6[nH]c5c32)C(=O)NC4=O)O[C@@H]1CO,–,68.4% (inactive)
